# Source: the supplement of paper PMC7184167
# Counter-ions that a name gives are not always drawn.
# System: replication-induced senescent mouse newborn dermal fibroblasts (NBF)
# Assay: relative cell viability of senescent cells (fraction); higher = less killing of senescent cells
# Details: 1 µM; 3 days
# Procedure: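 Replication-induced senescent newborn mouse skin fibroblasts (NBFs) in 24-well plates were treated with a Selleck FDA-approved drug library at 1 µM for 3 days.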
row,Compound,relative cell viability
1,CN1CCN(CCOc2cc(OC3CCOCC3)c3c(Nc4c(Cl)ccc5c4OCO5)ncnc3c2)CC1 [Saracatinib (AZD0530)],0.626
2,c1ccc2[nH]c(-c3cscn3)nc2c1 [Thiabendazole],1.03
3,CC(C)(C#N)c1cc(Cn2cncn2)cc(C(C)(C)C#N)c1 [Anastrozole],0.993
4,CC(=O)Oc1ccccc1C(=O)Nc1ncc([N+](=O)[O-])s1 [Nitazoxanide],0.698
5,CCCCCOC(=O)Nc1nc(=O)n([C@@H]2O[C@H](C)[C@@H](O)[C@H]2O)cc1F [Capecitabine],0.891
6,COc1ccc([C@]2(C#N)CC[C@@H](C(=O)O)CC2)cc1OC1CCCC1 [Cilomilast],0.332
7,NC(=O)NO [Hydroxyurea],0.967
8,"Cc1[nH]c(/C=C2\C(=O)Nc3ccccc32)c(C)c1CCC(=O)O [Orantinib (TSU-68, SU6668)]",0.577
9,COc1cc2nccc(Oc3ccc(NC(=O)NC4CC4)c(Cl)c3)c2cc1C(N)=O [Lenvatinib (E7080)],0.123
10,CNC(=O)c1ccccc1Sc1ccc2c(/C=C/c3ccccn3)n[nH]c2c1 [Axitinib],0.908
11,"CN1CCN(c2ccc3nc(-c4c(N)c5c(F)cccc5[nH]c4=O)[nH]c3c2)CC1 [Dovitinib (TKI-258, CHIR-258)]",0.589
12,C#CCC(Cc1cnc2nc(N)nc(N)c2n1)c1ccc(C(=O)N[C@@H](CCC(=O)O)C(=O)O)cc1 (stereo not given in full) [Pralatrexate],0.863
13,COc1cc2nccc(Oc3ccc(NC(=O)Nc4cc(C)on4)c(Cl)c3)c2cc1OC [Tivozanib (AV-951)],1.04
14,C#Cc1cccc(Nc2ncnc3cc(OC)c(OCCCCCCC(=O)NO)cc23)c1,1.02
15,CC(=O)N[C@@H](CS)C(=O)O [Acetylcysteine],0.834
16,Oc1ccc(OCc2ccccc2)cc1 [Monobenzone],0.981
17,CC(=O)[C@H]1CC[C@H]2[C@@H]3CCC4=CC(=O)CC[C@]4(C)[C@H]3CC[C@]12C [Progesterone],0.968
18,CN1CC(=O)N2[C@H](c3ccc4c(c3)OCO4)c3[nH]c4ccccc4c3C[C@@H]2C1=O [Tadalafil],0.318

row,Compound,relative cell viability
1,C[C@H]1[C@H](NC(=O)/C(=N\OC(C)(C)C(=O)O)c2csc(N)n2)C(=O)N1S(=O)(=O)O [Aztreonam],1.06
2,Cc1nc(=O)c2cc(CN(C)c3ccc(C(=O)N[C@@H](CCC(=O)O)C(=O)O)s3)ccc2[nH]1 [Raltitrexed],0.916
3,C[C@H](NCc1ccc(OCc2cccc(F)c2)cc1)C(N)=O [Safinamide Mesylate],0.955
4,"O=c1[nH]cc(F)c(=O)[nH]1 [Fluorouracil (5-Fluoracil, 5-FU)]",0.0476
5,"Cc1cc(Nc2cc(N3CCN(C)CC3)nc(Sc3ccc(NC(=O)C4CC4)cc3)n2)n[nH]1 [Tozasertib (VX-680, MK-0457)]",0.364
6,CNCc1ccc(-c2[nH]c3cc(F)cc4c3c2CCNC4=O)cc1,0.0458
7,O=C(O)/C=C/c1ccc(Cn2ccnc2)cc1 [Ozagrel],1.02
8,CCOC(=O)[C@H](CCc1ccccc1)N[C@@H](C)C(=O)N1[C@H](C(=O)O)C[C@@H]2CCC[C@@H]21 [Ramipril],0.96
9,C#C[C@]1(O)CC[C@H]2[C@@H]3CCC4=CC(=O)CC[C@@H]4[C@H]3CC[C@@]21CC [Levonorgestrel],0.996
10,CC(=O)O[C@H]1C[C@@H]2CC[C@@H]3[C@H](CC[C@@]4(C)[C@H]3C[C@H]([N+]3(C)CCCCC3)[C@@H]4OC(C)=O)[C@@]2(C)C[C@@H]1N1CCCCC1 [Vecuronium Bromide],1.08
11,NC(=O)C1CCCc2c1[nH]c1ccc(Cl)cc21 (stereo not given) [Selisistat (EX 527)],0.498
12,NS(=O)(=O)c1cc2c(cc1Cl)NCNS2(=O)=O [Hydrochlorothiazide],1.07
13,"O=C(CCCCCCC(=O)Nc1ccccc1)NO [Vorinostat (SAHA, MK0683)]",0.75
14,Nc1ccc(S(=O)(=O)Nc2ccccn2)cc1 [Sulfapyridine],0.951
15,COc1cc2nc(N3CCN(C(=O)c4ccco4)CC3)nc(N)c2cc1OC [Prazosin HCl],0.927
16,CN/C(=N\CCSCc1nc[nH]c1C)NC#N [Cimetidine],1.01
17,CCOC(=O)C1=C(COCCN)NC(C)=C(C(=O)OC)C1c1ccccc1Cl (stereo not given) [Amlodipine Besylate],0.987
